Many of the other results were omitted from the sample, so hits are more common in it than they were.
Pin1 inh: blocks the human prolyl isomerase Pin1 | Pin1 FP peptide displacement, HiFluor488, 10 min | Potency, µM (highest dose often 115 µM), usual class: inhibitors | 0.009% of 390,000 active | AID 504891; active means well fitted inhibition curve with a large enough effect in the polarisation, with a control signal flat, not every such curve was filed as active; inconclusive means small, poorly fitted or top-dose-only effect, or effect the other way, or a change in a side signal; inactive means no such curve, though single readings can be large or run the other way; the % refers to the polarisation
Target sequence (Q13526 whole entry, looked up): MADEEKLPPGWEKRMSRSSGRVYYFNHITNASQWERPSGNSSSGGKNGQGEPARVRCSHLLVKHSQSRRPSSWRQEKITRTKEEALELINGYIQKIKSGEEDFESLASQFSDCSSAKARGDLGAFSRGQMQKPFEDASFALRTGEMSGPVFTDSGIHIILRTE
PI5P4K alpha inh: blocks human PI5P4K alpha kinase activity; P48426; PI5P4Kalpha enzyme, ADP-Glo luminescence, 60 min; active compounds read low; max response, %; 1.2% of 330,000 active; active means max response of -50% or lower; inconclusive means between -30% and -50%; inactive means -30% or higher; further: value at the top dose of about 77 µM
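Reactions run in 0.038 M HEPES pH 7.4, 0.28 mM EGTA, 0.1% CHAPS and 5% DMSO, with PI5P4Kalpha, substrate, compound and 5 microM ATP final, one hour at room temperature. Readout is ADP-Glo luminescence.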
PI4K2A block: PI4K2A (human) kinase inhibition. activity change, negative = inhibition, % at 76.9 µM. purified PI4K2A, ADP-Glo luminescence, 1 h; active compounds read low. 0.13% of 420,000 active. Q9BTU6; in the data active means activity change below about -50%; inconclusive means mostly about -30% to -49%
Target sequence (Q9BTU6 whole entry, looked up): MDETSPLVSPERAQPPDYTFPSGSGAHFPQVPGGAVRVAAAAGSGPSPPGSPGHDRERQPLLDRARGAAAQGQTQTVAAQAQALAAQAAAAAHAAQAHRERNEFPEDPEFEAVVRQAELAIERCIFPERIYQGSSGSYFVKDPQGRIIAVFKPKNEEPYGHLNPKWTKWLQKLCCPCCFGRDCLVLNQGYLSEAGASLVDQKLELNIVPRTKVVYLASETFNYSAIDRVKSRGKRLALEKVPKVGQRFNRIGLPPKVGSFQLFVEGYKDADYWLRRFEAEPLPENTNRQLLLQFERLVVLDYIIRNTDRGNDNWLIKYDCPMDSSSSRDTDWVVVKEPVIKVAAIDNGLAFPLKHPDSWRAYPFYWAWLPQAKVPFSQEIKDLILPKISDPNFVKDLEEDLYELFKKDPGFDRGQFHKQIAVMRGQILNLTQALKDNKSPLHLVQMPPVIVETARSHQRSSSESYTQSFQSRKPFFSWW
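PI4K2A activity was measured by ADP-Glo luminescence: enzyme (4 ug/mL stock) and phosphatidylinositol (1.2 mM stock) in Tris pH 7.5/MgCl2/EGTA/Triton X-100 buffer were reacted with ATP (300 microM stock) for one hour at ambient temperature.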
PGK inhibitor: inhibitors of T. brucei phosphoglycerate kinase. AID 602233. P07378. PGK/GAPDH coupled, Kinase-Glo luminescence, 60 min. Potency, µM (doses to about 57.5 µM), most hits filed as inhibitors. 0.043% of 380,000 active; active means well fitted inhibition curve with a large enough effect; inconclusive means small, poorly fitted or top-dose-only effect; inactive means no such curve, though single readings can be large or run the other way; further: nearly all actives have a fitted effect of over 60% in size
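Recombinant glycosomal PGK reaction used 1,3-bisphosphoglycerate generated in-well by GAPDH (100nM final) in 100mM TEA pH 7.6, 5mM MgCl2, 0.01% Tween-20. After 60 minutes at room temperature, ATP was read by Kinase-Glo Plus luminescence end-point.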
A number is an active result; i = inactive; ? = inconclusive; nt = not tested or not shown.

SMILES | Pin1 inh | PI5P4K alpha inh | PI4K2A block | PGK inhibitor
O=C(COC(=O)c1ccc(CO)cc1)Nc1ccc2ccccc2c1 | i | i | i | i
Cc1cccc(-c2onc3ccc(C(=O)/C=C/N(C)C)cc23)c1 | i | -68 | i | nt
CC1=NN(c2ccc(S(=O)(=O)O)cc2Cl)C(=O)C1 | i | i | -61 | i
CC1=NN(c2cccc(Cl)c2)C(=O)C1 | i | i | -60 | i
Cc1ccc(S(=O)(=O)/N=C2/NC(=O)/C(=C\c3ccccc3)S2)cc1 | i | i | i | i
O=C(N/N=C/c1cc(Cl)cc([N+](=O)[O-])c1O)NC12CC3CC(CC(C3)C1)C2 | nt | -69 | i | 11µM
CCCSc1ccc2nc(-c3ccccc3)cn2c1 | i | i | -67.5 | ?
Oc1ccc(/C=N/Nc2ncnc3nc[nH]c23)cc1 | i | -66 | -52 | ?
CN1C(=O)C(Cl)(Cl)C(=O)c2ccccc21 | i | -89 | i | i
Cc1ccc(-c2ccc(C(=O)Nc3ccccc3)o2)c2ccccc12 | i | i | -55 | i
COc1ccc(-c2cc3c(nn2)-c2ccccc2C3=O)cc1 | i | ? | -56 | ?
CN(Cc1ccccc1)C(=O)CN1C(=O)NC2(CCCc3sccc32)C1=O (centres undefined) | nt | i | i | i
CCOC(=O)C1Nc2ccc(C(=O)O)cc2C2C=CCC12 (centres undefined) | ? | -69 | i | ?
COc1ccccc1-c1ccc(/C=C2/C=C(C)OC2=O)o1 | ? | i | i | i
Cc1ccccc1N(C)C1=N[S+](=O)([O-])c2ccccc21 | i | nt | nt | nt
O=C(/C=C/c1ccccc1)Nc1cccc(S(=O)(=O)Nc2ccccc2F)c1 | i | -60.9 | i | i
CC(C)CCn1c(SCC(=O)N2CC(=O)Nc3ccccc32)nc2scc(-c3cccs3)c2c1=O | ? | -67 | i | i
CCOC(=O)c1c(N2C(=O)Nc3cc(Cl)c(Cl)cc3N2O)sc2c1CCCCC2 | 54µM | ? | i | i
O=c1c2ccccc2sn1-c1ccccc1F | nt | -106 | i | i
COc1ccc([S+](=O)([O-])N2CCN([S+](=O)([O-])c3ccc4c(c3)OCCO4)CC2)c(OC)c1 | i | nt | nt | nt
O=C(O)/C=C/C(=O)Nc1ccc(C2(c3ccc(NC(=O)/C=C/C(=O)O)cc3)c3ccccc3-c3ccccc32)cc1 | i | -58 | i | i
Oc1ccc(COc2ccccc2Cl)c2cccnc12 | i | nt | nt | nt
O=C(O)CC(CCc1ccccc1)OC1OC(CO)C(O)C(O)C1O (centres undefined) | ? | -68.0 | ? | ?
Oc1c(Cl)cc(Cl)cc1/C=N/NC(=S)NC1CC2C=CC1C2 (centres undefined) | i | -61.1 | i | i
CCOc1ccc(/C=C/C(=O)c2c(O)cc(C)oc2=O)cc1 | ? | i | i | i
SMILES | Pin1 inh | PI5P4K alpha inh | PI4K2A block | PGK inhibitor
O=C(/C=C/c1ccco1)N1CCc2ccccc21 | i | ? | -53 | ?
Cc1ccc(C(=O)O)cc1-c1ccc(C=C2C(=O)c3ccccc3C2=O)o1 | i | i | i | ?
Cc1ccc(Nc2n[nH]c(=S)s2)c(C)c1 | nt | -88 | i | i
O=C(N/N=C/c1coc2ccccc2c1=O)c1cc(O)cc(O)c1 | i | -54 | i | i
Cc1ccc(S(=O)(=O)C(CNC(=O)COc2ccccc2)c2cccs2)cc1 (centres undefined) | i | nt | i | 10µM
CN1CCN(c2cccc(Nc3nn4c(=O)c5ccc(C(F)(F)F)cc5nc4s3)c2)CC1 | i | nt | nt | nt
CC(=O)Nc1ccc(Nc2nc(C)c([N+](=O)[O-])c(Nc3ccccc3)n2)cc1 | i | i | i | i
O=C(NCCCCc1ccccc1)C1CC(c2cc(C(F)(F)F)cc(C(F)(F)F)c2)=NO1 (centres undefined) | i | i | i | i
O=C(CSc1ncnc2sc3c(c12)CCC3)Nc1ccccc1C(=O)O | i | -83.7 | i | i
Cn1nnnc1Sc1ncnc2scc(-c3ccc(C(=O)OC(C)(C)C)cc3)c12 | i | nt | nt | nt
CCOC(=O)COc1ccc(Br)cc1/C=C/c1[nH]c(=O)[nH]c(=O)c1[N+](=O)[O-] | i | -59 | ? | i
COc1cc(/C=C2/C(=O)NN(c3ccc(F)cc3)C2=O)cc(Cl)c1O | i | ? | i | i
CO/N=C(\C(=O)O)c1csc(NC(=O)CCl)n1 | nt | nt | i | nt
N#Cc1c(N)nc2c3c(sc(=N)c2c1N)NC(=O)CC3c1ccccc1 (centres undefined) | ? | -87 | i | i
Cc1ccccc1-n1sc2cc(F)ccc2c1=O | i | -88 | i | i
O=C(OCC#CCSc1nnc(-c2cccc3ccccc23)o1)c1sc2ccccc2c1Cl | i | nt | nt | nt
O=C1NC(=S)NC1=Cc1ccco1 | ? | -93 | i | ?
O=S1(=O)N=C(Sc2ccc3c(c2)OCCO3)c2ccccc21 | i | nt | nt | nt
Cc1cc(O)c(C(=O)/C=C/c2ccccc2)c(=O)o1 | ? | -50 | i | i
O=C(O)C(S)C(S)C(=O)O (centres undefined) | nt | -55 | i | ?
CCc1cc(=O)oc2cc(C)c3c(-c4ccc(F)cc4)coc3c12 | i | nt | i | i
O=C(O)c1ccc(N=NNc2cccc([N+](=O)[O-])c2)cc1 | i | -53 | i | i
COC(=O)C/C=N/N=C1/NC(=O)/C(=C/C(=O)O)S1 | ? | -71 | i | i
COc1cccc(-n2c(SCc3cc(=O)oc4cc(O)c(O)cc34)nc3ccccc3c2=O)c1 | ? | -61 | i | ?
O=C1C(=O)C(c2ccc(O)cc2O)Oc2cc(O)cc(O)c21 (centres undefined) | i | nt | nt | nt
SMILES | Pin1 inh | PI5P4K alpha inh | PI4K2A block | PGK inhibitor
CCn1c(=S)[nH]c2c(=O)n(C)c(=O)n(C)c21 | i | -69 | i | i
O=[S+]([O-])(c1ccc2c(c1)OCCO2)N1CCN([S+](=O)([O-])c2c(F)cc(F)cc2Br)CC1 | i | nt | nt | nt
O=C(O)COc1ccc2c(c1)O/C(=C\c1ccco1)C2=O | ? | ? | i | 28.2µM
COC(=O)c1cc(Cl)ccc1NS(=O)(=O)C(F)(F)F | nt | nt | i | nt
C=CC1CN2CCC1CC2[C@@H](O)c1ccnc2ccc(OC)cc12 (some centres undefined) | i | nt | nt | nt
CC1=C/C(=C\c2ccc(Br)o2)C(=O)O1 | ? | ? | i | 10µM
CN1CCc2sc(NC(=O)Cc3ccccc3)c(C(=O)Nc3ccc(Cl)cc3)c2C1 | i | nt | nt | nt
CC(Nc1nc(Cl)nc2nc[nH]c12)c1ccccc1 (centres undefined) | i | nt | nt | nt
CN(C(=O)CSc1nnc(Nc2ccccc2)s1)c1c(N)n(Cc2ccccc2)c(=O)[nH]c1=O | i | i | i | i
COc1ccc([C@H]2[C@H](c3ccccc3)C(=O)N2Cc2ccccc2)cc1COc1ccc(NC(C)=O)cc1 | i | nt | nt | nt
O=C(c1ccco1)N1CCc2ccccc21 | i | i | i | i
COc1cc2c(cc1OC)C(O)=CC(=O)C2=O | nt | -54 | i | i
O=C1c2ccccc2-c2nnc(-c3ccccc3)cc21 | i | i | ? | ?
CC1(C)CC2(CC(c3ccc(F)cc3)c3ccc(O)cc3O2)NC(=S)N1 (centres undefined) | i | i | i | i
Cc1c(N=Nc2c(-c3ccc([N+](=O)[O-])cc3)[nH]n(C(N)=S)c2=O)cccc1[N+](=O)[O-] | nt | -62 | i | i
Cc1ccc2c(c1)c1c(c(=O)n(-c3cccc(Cl)c3)c(=O)n1CC(N)=O)n2C | i | nt | i | i
Cc1ccc(S(=O)(=O)N2CCN(c3nc(-c4ccc(F)cc4)nc4cc(Cl)ccc34)CC2)cc1 | i | nt | nt | nt
CN1C(=O)C2(NC(=O)c3ccccc3N2C)c2ccccc21 (centres undefined) | i | i | i | i

Compound activity deposited in PubChem by National Center for Advancing Translational Sciences (NCATS).
